Measurements: PMC6602471
In all, about 1,300 sequences were measured (“log fluorescence intensity”: median about 8.9, highest 2% from about 13 on). This is one part of a sample in which the highest values are shown more often than they occur.

Target: T1, ELK1 (Homo sapiens, UniProt P19419 1-428)
T1 sequence: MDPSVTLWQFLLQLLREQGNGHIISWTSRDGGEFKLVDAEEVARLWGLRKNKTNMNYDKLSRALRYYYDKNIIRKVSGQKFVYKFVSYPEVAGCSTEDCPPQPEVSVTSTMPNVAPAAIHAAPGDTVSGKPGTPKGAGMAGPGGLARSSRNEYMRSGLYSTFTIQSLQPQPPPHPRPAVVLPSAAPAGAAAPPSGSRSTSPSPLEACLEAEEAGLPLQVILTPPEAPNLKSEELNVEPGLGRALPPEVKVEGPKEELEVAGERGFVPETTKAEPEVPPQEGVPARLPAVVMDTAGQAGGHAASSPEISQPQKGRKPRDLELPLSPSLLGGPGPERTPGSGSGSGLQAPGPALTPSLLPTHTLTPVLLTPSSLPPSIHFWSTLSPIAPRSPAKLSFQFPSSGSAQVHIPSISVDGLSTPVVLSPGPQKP
Test: custom PBM; custom protein-binding microarray; buffer, salt, pH and temperature not stated; high values mean tight binding
Details: dsDNA, one strand shown

How did the binding signal turn out when “CGGAAGTGTCGTAAACGTCGGATATCCGGTTCTTCAGTCTTGATTCGCTTGACGCTGCTG” was run?
Its binding signal is 12.6 log fluorescence intensity.

“CACAATTTTTACAGTAATGTAGCACGCGTAGCTCCTGTCTTGATTCGCTTGACGCTGCTG” was tested. Which binding signal did it give?
The binding signal was 9.06 log fluorescence intensity.

With “CGGAAGTGTCGAAAACGTCGGATATCCGGTTCTTCTGTCTTGATTCGCTTGACGCTGCTG” as the sequence, how does the binding signal read?
The binding signal was 12.4 log fluorescence intensity.

“CGGAAGTGTCGTAAACGTCGGATATCCGGTTCTGCTGTCTTGATTCGCTTGACGCTGCTG” was tested. Which binding signal did it give?
Its binding signal is 12.5 log fluorescence intensity.

“CAGTATAGGACTTCTTCCCTGAAGCAATTGATAACCGTCTTGATTCGCTTGACGCTGCTG” was tested. Which binding signal did it give?
Its binding signal is 8.93 log fluorescence intensity.

Which binding signal does the source give for “GGAAAAAGGCCCAGGATAACACCGGAAGTGGGCTTAGTCTTGATTCGCTTGACGCTGCTG” here?
Its binding signal is 11.1 log fluorescence intensity.

With “TACTGACTTCTATATGCGAATGCACATGAATAGACCGTCTTGATTCGCTTGACGCTGCTG” as the sequence, how does the binding signal read?
Its binding signal is 8.96 log fluorescence intensity.

How did the binding signal turn out when “CGGAAGTGTCGTAAACGTCCGATATCCGGTTCTTCTGTCTTGATTCGCTTGACGCTGCTG” was run?
Its binding signal is 12.3 log fluorescence intensity.

How did the binding signal turn out when “CGGAAGTGTCGTAAACGTCGCATATCCGGTTCTTCTGTCTTGATTCGCTTGACGCTGCTG” was run?
The binding signal was 11.6 log fluorescence intensity.

For “CGGAAGTGTCGTAAACGTCGGATATCCGGTTCTACTGTCTTGATTCGCTTGACGCTGCTG”, which binding signal is on record?
The binding signal was 12.4 log fluorescence intensity.

For “TATTAATTTCTGCCCTTATTCGCACGTGCCATAACAGTCTTGATTCGCTTGACGCTGCTG”, which binding signal is on record?
The binding signal was 8.91 log fluorescence intensity.

For “GTGTATAGGATCCCATCCAACACACGTGTTAATATGGTCTTGATTCGCTTGACGCTGCTG”, which binding signal is on record?
The binding signal was 8.92 log fluorescence intensity.

With “CGGAAATGTCGTAAACGTCGGATATCCGGTTCTTCTGTCTTGATTCGCTTGACGCTGCTG” as the sequence, how does the binding signal read?
The binding signal was 12.6 log fluorescence intensity.

How did the binding signal turn out when “TCCGGCTACCAGCTCCACCCACTTCATGCCTTGTAGGTCTTGATTCGCTTGACGCTGCTG” was run?
The binding signal was 8.92 log fluorescence intensity.

“GCTGCTGCGGTGCATACCCCACCGGATGTGACTCCGGTCTTGATTCGCTTGACGCTGCTG” was tested. Which binding signal did it give?
Its binding signal is 10.3 log fluorescence intensity.

For “CACAATTTTTACAGTAATGTAGCACGCGGAACTCCTGTCTTGATTCGCTTGACGCTGCTG”, which binding signal is on record?
Its binding signal is 8.97 log fluorescence intensity.

With “CGGAAGTGTCCTAAACGTCGGATATCCGGTTCTTCTGTCTTGATTCGCTTGACGCTGCTG” as the sequence, how does the binding signal read?
Its binding signal is 12.4 log fluorescence intensity.

“TACTGACTTTTATATGCGAATGCACATGAATAGACCGTCTTGATTCGCTTGACGCTGCTG” was tested. Which binding signal did it give?
The binding signal was 8.97 log fluorescence intensity.

“TAAAGGGACGACGGTTGTGGTAGTTCCGGGTATTAAGTCTTGATTCGCTTGACGCTGCTG” was tested. Which binding signal did it give?
Its binding signal is 11.3 log fluorescence intensity.

Which binding signal does the source give for “CGGAAGTGTCGTAAACGTCGGATATCCGGTTCATCTGTCTTGATTCGCTTGACGCTGCTG” here?
The binding signal was 12.6 log fluorescence intensity.

With “CGGGAGTGTCGTAAACGTCGGATATCCGGTTCTTCTGTCTTGATTCGCTTGACGCTGCTG” as the sequence, how does the binding signal read?
The binding signal was 12.1 log fluorescence intensity.

“ATGGGACTTGACCCAACTCTGCCACGTGGGTCGTTTGTCTTGATTCGCTTGACGCTGCTG” was tested. Which binding signal did it give?
Its binding signal is 8.96 log fluorescence intensity.

How did the binding signal turn out when “GCTGCTGCGGTGCATACCCCACAGGATGTGACCCCGGTCTTGATTCGCTTGACGCTGCTG” was run?
Its binding signal is 9.08 log fluorescence intensity.

For “CAGCATAGGACTTCTTCCCTGAAGCAAGTGATAACCGTCTTGATTCGCTTGACGCTGCTG”, which binding signal is on record?
Its binding signal is 8.97 log fluorescence intensity.

How did the binding signal turn out when “TACTGACTTATATATCCGAATGCACATGAATAGACCGTCTTGATTCGCTTGACGCTGCTG” was run?
The binding signal was 9.23 log fluorescence intensity.

How did the binding signal turn out when “GGAAAAAGGCCCGGGGTAACACCGGAAGTGGGCTTAGTCTTGATTCGCTTGACGCTGCTG” was run?
The binding signal was 11.8 log fluorescence intensity.

Which binding signal does the source give for “TGTCGGGTAAGGGAATGTAGATCACGTGGATGAAAAGTCTTGATTCGCTTGACGCTGCTG” here?
Its binding signal is 8.97 log fluorescence intensity.

“GCTGCTGCGGTGCATACCCCACCGGATGTGCCCCCGGTCTTGATTCGCTTGACGCTGCTG” was tested. Which binding signal did it give?
Its binding signal is 10.2 log fluorescence intensity.

“CAGCATAGGACTTCTTCCCTGAAGCAGTTGATAACCGTCTTGATTCGCTTGACGCTGCTG” was tested. Which binding signal did it give?
Its binding signal is 8.98 log fluorescence intensity.

Which binding signal does the source give for “GATTTATTTCTGCCCTTATTCGCACGTGCCATAACAGTCTTGATTCGCTTGACGCTGCTG” here?
The binding signal was 8.91 log fluorescence intensity.

For “TAAAGGGAAGACGGTTGTGGTAGTTCCGGGTTTTAAGTCTTGATTCGCTTGACGCTGCTG”, which binding signal is on record?
Its binding signal is 11.2 log fluorescence intensity.

Which binding signal does the source give for “CCCAATTTTTACAGTAATGTAGCACGCGTAACTCCTGTCTTGATTCGCTTGACGCTGCTG” here?
Its binding signal is 8.98 log fluorescence intensity.

With “GGAAAAAGGCCCTGGGTAACACCGGAAGTGGGCTTAGTCTTGATTCGCTTGACGCTGCTG” as the sequence, how does the binding signal read?
Its binding signal is 11.1 log fluorescence intensity.

With “CGGAAGTGTCTTAAACGTCGGATATCCGGTTCTTCTGTCTTGATTCGCTTGACGCTGCTG” as the sequence, how does the binding signal read?
Its binding signal is 12.1 log fluorescence intensity.

With “GGAAAAAGGCCCAGGGTAACACCGGAAGTGGCCTTAGTCTTGATTCGCTTGACGCTGCTG” as the sequence, how does the binding signal read?
The binding signal was 10.9 log fluorescence intensity.

How did the binding signal turn out when “CTGGGACTTGACCCAACTCTGCCACGTGGGCCGTTTGTCTTGATTCGCTTGACGCTGCTG” was run?
The binding signal was 9.05 log fluorescence intensity.

“TAAAGGGAAGACGGTTGTGGTTGTTCCGGGTATTAAGTCTTGATTCGCTTGACGCTGCTG” was tested. Which binding signal did it give?
Its binding signal is 10.5 log fluorescence intensity.

How did the binding signal turn out when “GTGTATAGGATCCCATTCAACACACGTGTTAAAATGGTCTTGATTCGCTTGACGCTGCTG” was run?
The binding signal was 8.9 log fluorescence intensity.

For “CGGAAGTGTGGTAAACGTCGGATATCCGGTTCTTCTGTCTTGATTCGCTTGACGCTGCTG”, which binding signal is on record?
The binding signal was 12 log fluorescence intensity.

With “CGGAAGTGTCGTAAAAGTCGGATATCCGGTTCTTCTGTCTTGATTCGCTTGACGCTGCTG” as the sequence, how does the binding signal read?
Its binding signal is 12.5 log fluorescence intensity.

“TCCGGCTACCAGCTCCACCCAATTCAGGCCTTGTAGGTCTTGATTCGCTTGACGCTGCTG” was tested. Which binding signal did it give?
Its binding signal is 8.93 log fluorescence intensity.
